From PubChem
CF NFkB block: inhibitors of PAF-induced NF-kB signaling, primary screen, cell-based, GFP fluorescence, uHTS. KKLEB NF-kB-GFP reporter, GFP fluorescence overnight. inhibition, % at 5 µM. 0.86% of 360,000 active. AID 588850, 2011;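 active = at least 50% inhibition at 5 µM, scaled per plate between neutral and stimulator controls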;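 also: PAF is a Pseudomonas aeruginosa culture filtrate used as stimulus; plate controls were PAF-stimulated DMSO wells for no effect and unstimulated DMSO wells for full effect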
TROY signal inh: inhibitors of TROY-driven NF-kB signaling, primary screen, Q293 LMP1-TROYcd cells, NF-kB luciferase, uHTS. Q293 LMP1-TROYcd NF-kB luciferase reporter, 4 h. inhibition, % at 10 µM. 0.98% of 360,000 active;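 active = compounds whose plate-normalised and pattern-corrected inhibition of the luciferase reporter signal at the single screening dose is 50% or more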
TWEAK Fn14 block: inhibitors of TWEAK-Fn14 signaling, primary screen, luciferase reporter cells, uHTS | TWEAK-stimulated Fn14 reporter cells, luciferase luminescence, 8 h | inhibition, % at 10 µM | 2% of 360,000 active; in the data active = inhibition above about 50%
KKLEB cytotox: cytotoxicity in KKLEB CF airway cells, primary screen, cytotoxicity control for CF NF-kB inhibitor project, cell-based, uHTS, fluorescence assay plates; AID 602141, 2011; KKLEB CF airway cells viability, ATPlite luminescence, overnight; hits give low values; cells stimulated with P. aeruginosa culture filtrate; activity change (cytotoxicity), % at 5 µM; 0.36% of 360,000 active;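 active = corrected activity change at or below -50% at 5 µM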
HIF-2a inh: HIF-2a reporter inhibitors, primary screen, luminescence, 786-0 RCC cells; inhibition, % at 18.8 µM; 0.72% of 360,000 active; 786-0 RCC cells HIF-2a reporter, luciferase luminescence, overnight;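 active = inhibition of the luminescence signal of 40% or more relative to plate controls, in a single-dose primary screen at 18.75 µM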
Peg3 promoter: Peg3 promoter-driven luciferase inhibitors, primary screen, cell-based, HeLa, luciferase luminescence. HeLa PEG-Prom luciferase reporter, overnight. 1.7% of 360,000 active. inhibition, % at 20 µM;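 active = inhibition of at least 50% at 20 µM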
Numbers without * were called inactive; . = no result given. Sampled rows, rich in hits. Any-hit rate of the full collection: about 3.9%.

SMILES	CF NFkB block	TROY signal inh	TWEAK Fn14 block	KKLEB cytotox	HIF-2a inh	Peg3 promoter
CCOC(=O)c1sc(NC(C)=O)cc1C	-21	0	-16	-5	-35	-24
CC(C)(C)[C@H]1C=C(C(=O)Nc2ccccc2)O[C@@H](OCCCCO)C1	-20	84*	84*	-9	-56	-59
CCOC(=O)C1CCN(S(=O)(=O)c2c(Cl)ccc3nonc23)CC1	90*	68*	75*	-44	92*	112*
COc1cccc(CC(=O)OCC(=O)NCC(=O)Nc2cccc(C)c2C)c1	2	4	9	-3	18	-8
NC(=O)CC(NC(=O)c1cccc(Br)c1)c1ccc(N2CCN(c3ccccn3)CC2)c([N+](=O)[O-])c1 (configuration not stated)	-19	-6	-2	-14	81*	18
O=C(Nc1ccc(NC(=O)C2CC2)cc1)c1ccco1	-19	-50	32	-2	-167	-216
Cc1nn(-c2ccccc2)c(C)c1NC(=O)COc1ccc(Br)cc1Cl	7	46	78*	6	11	15
COc1ccc2c(c1)OC1=C(C(=O)CCC1)C2C1=C(O)CCCC1=O (configuration not stated)	-2	29	9	6	-5	-8
CCCCCc1c(-c2ccccc2F)ncn1CCc1ccccc1OC	.	14	20	.	-13	.
Nc1ccc(-c2nc3ccc(-c4nc5ccccc5o4)cc3[nH]2)cc1	37	-34	31	-76*	-275	73*
CCOc1ccc(C(=O)O/N=C(\N)c2ccccn2)cc1OCC	-7	-33	-3	-1	-206	-141
NC(=O)c1nsc(C(=O)N(c2cccc(O)c2)C(C(=O)NC2CCCC2)c2ccc(Cl)cc2)c1N (configuration not stated)	3	22	18	3	4	31
Cc1nc2c(=O)n(C)c(=O)[nH]c2n1Cc1ccccc1	-8	4	14	0	9	-9
Cc1nn(-c2cccc(C(F)(F)F)c2)c(Cl)c1/C=N/Nc1cccc(C(=O)O)c1	1	-53	-40	7	-63	-250
Cc1ccc2oc(-c3cccc(NC(=S)NC(=O)/C=C/c4ccco4)c3)nc2c1	17	77*	90*	-13	-23	-84
CCOc1cccc2sc(N(CCCN(C)C)C(=O)c3ccc(S(=O)(=O)N4CCc5ccccc5C4)cc3)nc12	4	-38	-8	0	-1	39
CN(Cc1ccccc1)C(=O)CCN1C(=O)c2cccc([N+](=O)[O-])c2C1=O	-5	-6	18	3	3	23
CCN(CC)c1ccc2cc(-c3nc4ccccc4[nH]3)c(=O)oc2c1	-163	73*	88*	-90*	-148	70*
Cc1cc(NCCCn2ccnc2)n2ncc(-c3ccc(Cl)cc3)c2n1	55*	70*	68*	-55*	-162	-55
COC(=O)C1(C)CCc2c(ccc3ccccc23)C1=O (configuration not stated)	-9	-77	-28	-2	-180	-93
CCOC(=O)N/N=C\c1ccccc1OC/C=C/c1ccccc1	-14	-46	-31	-14	-245	-250
O=C(NC(=O)c1ccccc1)Nc1ccccc1	-10	10	72*	8	-86	-89
O=C(Cn1cnc2c(OCc3ccccc3)ncnc21)NCc1ccccc1	19	14	-5	-6	-6	8
CCc1cc(C(=O)N/N=C/c2ccc(O)cc2O)c2ccccc2n1	-8	21	-21	3	9	52*
CCOC(=O)CC(=O)NC(CC(=O)OC)c1ccc(Br)cc1 (configuration not stated)	4	2	-6	1	6	0
SMILES	CF NFkB block	TROY signal inh	TWEAK Fn14 block	KKLEB cytotox	HIF-2a inh	Peg3 promoter
Cc1ccc(S(=O)(=O)c2cc3ccccc3oc2=Nc2ccc3c(c2)OCCO3)cc1	23	13	81*	-20	12	12
O=c1nc(Nc2ccccc2)oc2ccccc12	1	-64	-17	-4	-246	-248
CCOC(=O)c1csc(-n2nc(C)cc2C(F)(F)F)n1	2	-12	12	0	12	-8
COc1cccc(CNc2nc3cc(-c4ccc(C)cc4)sc3c(=O)n2C)c1OC	-10	-19	18	-4	-265	-245
O=C(Oc1c(-c2ccccc2Cl)oc2ccccc2c1=O)c1ccc(Cl)cc1	50	37	50*	-4	-25	-53
CC(C)n1cnc2c(Nc3ccc(C(=O)O)cc3)nc(Cl)nc21	5	-5	6	11	-30	-16
CCOC(=O)/C(C#N)=N/Nc1ccccc1C(=O)O	-21	-20	-2	3	-7	14
Cc1noc(C)c1COC(=O)c1cccc(S(=O)(=O)N2c3ccccc3CC2C)c1 (configuration not stated)	-5	19	53*	0	31	30
CCc1cccc(C)c1NC(=O)c1cc(=O)[nH]c2ccc(S(=O)(=O)N3CCOCC3)cc12	26	-9	0	-7	0	-7
COc1ccc(NS(=O)(=O)c2cc(NS(=O)(=O)c3cc(C(=O)O)ccc3OC)ccc2C)cc1	25	6	4	-15	10	22
O=S(=O)(Nc1nc2ccccc2nc1Cl)c1ccccc1C(F)(F)F	11	5	50*	0	4	-5
Cc1ccc(NC(=O)Cn2nc(C)c3ccccc3c2=O)cc1	-6	.	72*	12	11	8
COc1ccc(-c2cc3nc(CCl)[nH]c(=O)c3s2)cc1	9	-2	63*	-23	-10	10
COc1cccc2c1OC1(C)CC2NC(=O)N1c1cccc(C(=O)Nc2ccc3c(c2)OCCO3)c1 (configuration not stated)	4	31	83*	-4	-16	-16
O=C(CNC(=O)c1ccc(Br)cc1)NCC(=O)OCc1ccc(Cl)cc1	2	13	-14	-16	4	6
COCC(C)Nc1ncnc2c1cnn2-c1ccc(Cl)cc1 (configuration not stated)	-14	40	57*	-2	-156	-265
